Vaccinia mCherry: vaccinia inhibition (mCherry reporter). Vaccinia virus mCherry reporter infection, fluorescence. Potency, µM (top dose mostly 36.5 µM), for the others: at the top dose activity change, negative = inhibition, most hits filed as inhibitors. 310,000 compounds, 0.63% hits; calls by dose curve; tested in A549 cells; further: potency means the concentration at half of the fitted maximal effect; nearly all actives have a fitted effect of over 35% in size
FMDV inh: blocks foot and mouth disease virus | FMDV antiviral cell-based qHTS | Potency, µM (doses to about 57.9 µM), inactives show top-dose activity change, negative = inhibition, hits mostly inhibitors | 410,000 compounds, 1.2% hits | AID 1159524; calls by dose curve; tested in HEK293T cells; further: read-out not given here; potency means the concentration at half of the fitted maximal effect; nearly all actives have a fitted effect of over 45% in size
HCV inh: HCV inhibition; Huh7.5.1 HCVcc-Cre infection, luciferase reporter, 44 h; Potency, µM (series often up to 41.8 µM), for inactives: at the highest dose activity change, negative = inhibition, most hits filed as inhibitors; 340,000 compounds, 3.4% hits; further: potency means the concentration at half of the fitted maximal effect
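Cells (1,000/well) were plated 4 h before compound, then infected with HCVcc-Cre virus (~0.5 moi). After 44 h further culture, infection was read as luciferase luminescence following a 15 min substrate incubation at room temperature.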
HCMV inh: blocks human cytomegalovirus replication; 410,000 compounds, 4.5% hits; AID 1259415; activity change, negative = inhibition, % at 57.5 µM; HFF cells, HCMV-luciferase reporter, 72 h; stronger effect = lower value; in the data active means activity change below about -60%; inconclusive means no clear call, values can overlap the other calls; inactive means above about -39%
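Screen run at 2 compound doses on HFFs infected with reporter HCMV, MOI 1 PFU/cell. Luciferase activity from cell lysates at 72 h post infection gave inhibition relative to buffer-only and Salinomycin wells.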
Vaccinia Venus: inhibitors of vaccinia virus (Venus reporter); 330,000 compounds, 0.46% hits; Vaccinia virus Venus reporter expression, fluorescence; AID 720580; Potency, µM (doses to about 36.5 µM), for inactives: at the top dose activity change, negative = inhibition, usual class: inhibitors; calls by dose curve; tested in A549 cells; further: potency means the concentration at half of the fitted maximal effect; nearly all actives have a fitted effect of over 30% in size
Giardia FBPA inh: Giardia lamblia aldolase inhibition. A8B2U2. purified Giardia FBPA. Potency, µM (highest dose often 59.6 µM), without a hit: at the top dose activity, negative = inhibition, usual class: inhibitors. 290,000 compounds, 0.71% hits; further: potency means the concentration at half of the fitted maximal effect; nearly all actives have a fitted effect of over 55% in size
Target sequence (A8B2U2 whole entry, looked up): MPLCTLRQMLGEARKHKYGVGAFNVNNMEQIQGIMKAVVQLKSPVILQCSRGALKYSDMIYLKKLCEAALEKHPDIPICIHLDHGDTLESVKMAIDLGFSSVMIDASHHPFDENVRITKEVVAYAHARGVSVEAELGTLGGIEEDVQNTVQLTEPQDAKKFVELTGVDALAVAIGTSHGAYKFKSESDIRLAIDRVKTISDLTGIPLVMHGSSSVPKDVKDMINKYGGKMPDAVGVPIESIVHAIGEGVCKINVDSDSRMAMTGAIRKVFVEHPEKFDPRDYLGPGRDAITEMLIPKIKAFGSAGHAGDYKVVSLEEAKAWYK
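40 nM FBPA preincubated 10 min at RT with compound (up to 57.5 uM final), then substrate plus GAPDH/TPI/NAD/arsenate coupling and diaphorase/resazurin added. Fluorescence read after 20 min at RT, 525/598 nm.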
* marks the source's active call; other numbers are inactive results; ! = repeats disagree. A selection: hits, their analogues and other compounds. The true share with any hit is near 7.5%. Unless noted, the call rests on the fitted dose curve; in most records, active means well fitted curve in the direction sought with a large enough effect; inconclusive means small, poorly fitted or top-dose-only effect, or another doubt; inactive means no such curve, though single readings can be large; an effect the other way counts as inactive or inconclusive. On the % scale 0 is the no-effect control and ±100 the full control effect.

Results for Cc1cc(C(=O)N/N=C/c2ccc(C)o2)c2ccccc2n1 ?
Vaccinia mCherry: inconclusive; FMDV inh: -6%; HCV inh: -5%; HCMV inh: -63*; Vaccinia Venus: -24%; Giardia FBPA inh: -5%

What do the screens show for `NC[C@H](Cc1ccccc1)NCCCCC1CCCCC1`?
Vaccinia mCherry: inconclusive; FMDV inh: -16%; HCV inh: inconclusive; HCMV inh: -3; Vaccinia Venus: -4%

Results for Nc1nc(NCCO)nc(N2CCCCCC2)c1[N+](=O)[O-] ?
FMDV inh: -24%; HCV inh: -6%; HCMV inh: -37; Giardia FBPA inh: 2%

How did NC1=NC[C@H](Cc2ccc(O)cc2)N1CCC12CC3CC(CC(C3)C1)C2 do in these assays?
Vaccinia mCherry: -21%; FMDV inh: inconclusive; HCV inh: 2%; HCMV inh: -73*; Vaccinia Venus: -16%; Giardia FBPA inh: 5%

Results for CC1OC(OC2CC(O)C3(CO)C4C(O)CC5(C)C(C6=CC(=O)OC6)CCC5(O)C4CCC3(O)C2)C(O)C(O)C1O (stereo not given) ?
Vaccinia mCherry: 0.089µM*; FMDV inh: inconclusive; HCV inh: inconclusive; HCMV inh: -72*; Vaccinia Venus: inconclusive

Results for O=C(Nc1cccc(Cl)c1)Nc1ccccc1OCc1cc(=O)n2ccccc2n1 ?
Vaccinia mCherry: -6%; FMDV inh: 18%; HCMV inh: -14; Vaccinia Venus: -20%

Results for O=C(Nc1nc2c(s1)CCc1ccccc1-2)c1ccco1 ?
FMDV inh: -8%; HCV inh: 32µM*; HCMV inh: 112; Giardia FBPA inh: inconclusive

Results for O=C(CSc1nnc(COc2ccc(Cl)cc2)o1)N1CCCC1 ?
Vaccinia mCherry: inactive; FMDV inh: 4%; HCV inh: -19%; HCMV inh: 17; Vaccinia Venus: -12%; Giardia FBPA inh: -2%

How did O=C(NN1CCN(Cc2ccccc2Cl)CC1)c1ccc(Cl)cc1 do in these assays?
Vaccinia mCherry: -7%; FMDV inh: inconclusive; HCV inh: 4%; HCMV inh: -61*; Vaccinia Venus: -11%; Giardia FBPA inh: -18%

What do the screens show for `COC(=O)c1ccc(S(=O)(=O)N2CCCN(Cc3ccccc3)CC2)n1C`?
Vaccinia mCherry: -23%; FMDV inh: -17%; HCV inh: -9%; HCMV inh: -4; Vaccinia Venus: -14%; Giardia FBPA inh: 4%

How did COc1ccc2c(CNCCc3ccccc3OC)c(C(=O)O)n(Cc3ccc(F)cc3Cl)c2c1 do in these assays?
Vaccinia mCherry: -5%; FMDV inh: -5%; HCMV inh: -108*; Vaccinia Venus: inconclusive

What do the screens show for `COc1ccc(C(=O)Nc2nc(C)c(C(C)=O)s2)cc1S(=O)(=O)N1CCOCC1`?
FMDV inh: -10%; HCV inh: -16%; HCMV inh: -92*

Results for Cc1nn(-c2cccc(Cl)c2)nc1C(=O)Nc1cccc(C(=O)NC2CC2)c1 ?
FMDV inh: inconclusive; HCV inh: 10µM*; HCMV inh: 4

How did Cc1cccc(-c2cc3nc(C)cc(NCCCN(C)C)n3n2)c1 do in these assays?
Vaccinia mCherry: -23%; FMDV inh: 10%; HCV inh: 2.5µM*; HCMV inh: 91; Vaccinia Venus: -14%; Giardia FBPA inh: 0%

Results for O=C(COc1ccc(S(=O)(=O)N2CCCCC2)cc1)N1CCCC1 ?
Vaccinia mCherry: -11%; FMDV inh: 11%; HCV inh: 5%; HCMV inh: 9; Vaccinia Venus: 6%; Giardia FBPA inh: 0%

What do the screens show for `COc1cc(OC)cc(N2C(=O)CSCC2=O)c1`?
FMDV inh: -13%; HCV inh: 17%; HCMV inh: 43; Giardia FBPA inh: 0%

Results for COc1ccc(N2CCN(C(=O)c3cccc(-n4c(C)nc5cccnc54)c3)CC2)cc1 ?
Vaccinia mCherry: -11%; FMDV inh: inconclusive; HCMV inh: 0; Vaccinia Venus: -8%

What do the screens show for `O=C(/C=C/c1cccc([N+](=O)[O-])c1)n1cnc2ccccc21`?
Vaccinia mCherry: -9%; FMDV inh: 14µM*; HCV inh: inconclusive; HCMV inh: -99*; Vaccinia Venus: -18%; Giardia FBPA inh: 1%

How did FC(F)(F)c1ccnc(NCc2ccc(Cl)cc2)n1 do in these assays?
Vaccinia mCherry: inactive; FMDV inh: inconclusive; HCV inh: -7%; HCMV inh: -15; Vaccinia Venus: 0%; Giardia FBPA inh: -1%

Results for CCc1ccccc1OCC(=O)Nc1ccc(S(=O)(=O)Nc2nc(C)cc(C)n2)cc1 ?
Vaccinia mCherry: -1%; FMDV inh: 66%; HCMV inh: inconclusive; Vaccinia Venus: -9%

What do the screens show for `Cc1[nH]c2ccccc2c1C(=O)CCl`?
Vaccinia mCherry: inconclusive; FMDV inh: 25µM*; HCV inh: inconclusive; HCMV inh: inconclusive; Vaccinia Venus: inconclusive; Giardia FBPA inh: -2%

How did COc1ccccc1CNC(=O)C1CCN(Cc2nc(-c3ccc(Cl)cc3)oc2C)CC1 do in these assays?
HCMV inh: 0

Results for CS(=O)(=O)c1cccc(Nc2cc3c(cn2)cc(-c2ccccc2)n3Cc2ccccc2)c1 ?
HCMV inh: 15

Results for CCOc1ccc(C(=O)Nc2ccc3c(c2)OCO3)cc1OCC ?
Vaccinia mCherry: -3%; FMDV inh: 14%; HCV inh: 5.6µM*; HCMV inh: 43; Vaccinia Venus: -1%; Giardia FBPA inh: -3%

What do the screens show for `Cc1ccc(N2CC(c3nnc(Cc4ccc(Cl)cc4)o3)CC2=O)cc1` (stereo not given)?
Vaccinia mCherry: -11%; FMDV inh: 5%; HCMV inh: 6; Vaccinia Venus: -5%

What do the screens show for `CCCCNC(=O)CSc1nc(COc2ccccc2)nc2ccccc12`?
Vaccinia mCherry: -5%; FMDV inh: 0%; HCV inh: -11%; HCMV inh: -27; Vaccinia Venus: -4%; Giardia FBPA inh: 3%

Results for COc1ccc(CCNC(=O)CN(c2ccc(C)cc2)S(=O)(=O)c2ccc(OC)cc2)cc1 ?
Vaccinia mCherry: 3%; FMDV inh: -19%; HCMV inh: -8; Vaccinia Venus: -3%

Bioassay records: PubChem BioAssay, National Center for Advancing Translational Sciences (NCATS)
